Measles CPE = protection of cells from measles virus; Measles virus-infected cells, CPE protection, absorbance; protection (pct of control), % at 4 µM; 140,000 compounds, 1.5% hits; in the data active = protection mostly above about 24%, no sharp cut-off; inactive = mostly below about 26%
Insulin prom inh = TRM-6 insulin promoter activity inhibition; TRM-6 cells (human fetal islet line), insulin promoter-eGFP reporter, imaging; reporter expression induced with tamoxifen; inhibition, % at 2 µM; 130,000 compounds, 0.9% hits; AID 1273;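 active = inhibition above the mean plus 3 SD, with well images judged a real hit on visual review, cut at about 60% in these data, passing the limit was not always enough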
SDO1 yeast rescue = sdo1-depleted yeast growth rescue. S. cerevisiae sdo1-depleted JHY4D growth rescue, OD600 30 h; active compounds read high; pdr5 snq2 efflux-pump mutant strain. z-score at 10 µM. 140,000 compounds, 0.21% hits;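 active = z-score above 3 at both the 24 hr and the 30 hr optical density reads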;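 note: z-score against mean and SD of all compound wells on the same plate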
ROMK primary = modulates human ROMK potassium channel activity | P48048 | Tet-inducible ROMK, thallium flux fluorescence; actives lie on both sides | B-score at 10 µM | 130,000 compounds, 2% hits | AID 1918;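 active = signal ratio slope over the read window, or its plate-corrected B-score, at least 3 SD from the plate mean, either direction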;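 note: B-score of the F/F0 ratio slope over 7 to 12 s after thallium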
Target sequence (P48048 whole entry, looked up): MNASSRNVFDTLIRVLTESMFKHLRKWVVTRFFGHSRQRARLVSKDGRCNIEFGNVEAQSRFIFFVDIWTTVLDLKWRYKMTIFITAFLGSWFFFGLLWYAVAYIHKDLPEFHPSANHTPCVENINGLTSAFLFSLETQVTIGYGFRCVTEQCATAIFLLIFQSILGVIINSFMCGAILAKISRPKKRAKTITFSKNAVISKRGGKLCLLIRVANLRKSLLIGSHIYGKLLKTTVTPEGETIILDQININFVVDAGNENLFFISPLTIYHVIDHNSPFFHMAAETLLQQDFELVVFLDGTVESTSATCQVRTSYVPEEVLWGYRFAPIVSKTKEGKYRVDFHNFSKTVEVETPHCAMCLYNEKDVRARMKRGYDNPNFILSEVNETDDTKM
Active calls of the source: *; . = not tested or not shown. Shown are actives, neighbours in structure and some others; about 3% of the full set was active somewhere.

SMILES	Measles CPE	Insulin prom inh	SDO1 yeast rescue	ROMK primary
COc1ccccc1C(=O)Oc1cc(C)[nH]c(=O)c1[N+](=O)[O-]	.	-43	.	-0.59
COc1cccc(-c2nc(CS(=O)(=O)CC(=O)NCCCOC(C)C)c(C)o2)c1	41*	-69	1.2	.
COc1ccc(C(=O)CSc2ncn[nH]2)cc1OC	48*	23	0.42	.
Cc1c(/C=N/NC(=O)c2cc(=O)[nH]c(=O)[nH]2)c2ccccn2c1C(=O)c1ccccc1	13	-5	-0.7	0.57
COc1cccc(C(=O)CSc2nnc(CNc3nc(-c4ccccc4)cs3)n2C)c1	52*	-79	-2	-0.98
Cc1ccc(-c2nc(N)sc2CC(=O)OCC(=O)NC2CCCC(C)C2C)cc1 (configuration not stated)	26*	.	0.47	.
COc1ccc(S(=O)(=O)Nc2nc3ccccc3nc2Nc2ccc3c(c2)OCO3)cc1	3	-20	-0.54	-0.63
Cc1cccn2c(=O)c(C=O)c(N3CCSCC3)nc12	.	.	.	-0.031
Clc1ccc(CNCCC2=CCCCC2)cc1	6	0	-0.64	-2.6
O=C(CO/N=C/c1ccc(OC(F)F)cc1)NC1CCCC1	.	.	.	-0.99
COc1ccc(C(=O)N2CCc3ccccc32)cc1	28*	6	-0.45	.
Cc1ccsc1/C=N/n1c(COc2ccccc2)n[nH]c1=S	18	-15	-0.87	.
Cc1ccc(-n2c(=O)c3ccccc3n(CC(=O)NCc3ccco3)c2=O)cc1	.	73*	.	-0.49
O=C(/C=C/c1cccc(Br)c1)N1CCN(c2cccc(C(F)(F)F)c2)CC1	3	.	-1	-0.33
O=C1CC(=O)C(n2cncn2)C(c2ccc(Cl)cc2Cl)C1 (configuration not stated)	22*	.	1.4	.
Clc1cccc(Cl)c1Cn1cnc2c(N3CCCCCC3)ncnc21	33*	-456	-1.1	-0.93
COc1cc(CN(C2CCCCC2C)S(=O)(=O)c2ccc(S(=O)(=O)NC3CC3)cc2)cc(OC)c1OC (configuration not stated)	5	24	-0.79	0.023
C=CCn1c(=N)n(CC(O)COc2ccccc2OC)c2ccccc21 (configuration not stated)	19	.	0.7	.
COc1ccccc1-n1c(SCC(=O)Nc2ccc3c(c2)OCO3)nc2c(c1=O)SCC2	15	8	0.67	.
COc1cccc(C2=NOC(C(=O)NCc3ccccc3)C2)c1 (configuration not stated)	23*	36	-0.11	.
CCN(CC)S(=O)(=O)c1ccc(N2CCOCC2)c(NCC(=O)Nc2ccc(F)cc2)c1	.	.	.	1.7
Cn1c(=O)c2c(ncn2CCCNC2=CC(C)(C)CC(=O)C2)n(C)c1=O	17*	-194	0.71	1
Cc1ccc(N/C(N)=N/c2nc(C)cc(N3CCCCC3)n2)c(C)c1	.	.	.	-0.78
Cc1cc2nc(C)n(CCCNC(=O)Nc3ccc(F)cc3)c2cc1C	7	-20	1.5	-0.8
Cc1ccc2nc(N3CCN(Cc4nnnn4C4CCCC4)CC3)c(C#N)cc2c1	17	100*	-0.17	.
SMILES	Measles CPE	Insulin prom inh	SDO1 yeast rescue	ROMK primary
c1ccc(COc2ccc(Nc3ncnc4nc[nH]c34)cc2)cc1	6	.	-1.8	.
Cc1c(NC(=O)CC(=O)Nc2c(C)n(C)n(-c3ccccc3)c2=O)c(=O)n(-c2ccccc2)n1C	6	-36	2	.
O=C(O)CC(NC(=O)OCc1ccccc1)c1ccccc1 (configuration not stated)	20*	17	-0.53	.
O=C(Nc1cnc2ccccc2c1)c1ccncc1	15	.	0.55	.
COc1ccc(/C=C(\C#N)c2n[nH]c(Cn3cncn3)n2)cc1	.	.	.	0.2
Cc1cc2nnn(-c3nnc(-c4ccccc4)c4ccccc34)c2cc1C	6	29	-1.4	.
Nc1nc(SCC(=O)NCc2ccc3c(c2)OCO3)n[nH]1	.	65*	.	0.22
COc1cccc(/C=C2\N=C3CCCCCN3C2=O)c1	36*	23	-0.76	-1
Cc1c(Cl)c([N+](=O)[O-])nn1CC(=O)NC(C)C1CC2CCC1C2 (configuration not stated)	48*	-49	-0.52	-2.3
Cc1ccc2[nH]c(=O)c(CN(Cc3cccs3)Cc3nnnn3CC3CCCO3)cc2c1 (configuration not stated)	6	.	0.4	-2.5
CCCCn1c(NC(=O)c2ccccc2Cl)c(C#N)c2nc3ccccc3nc21	6	55	-0.98	.
CCC(C)NC(=O)c1cc(CC(C)C)on1 (configuration not stated)	54*	.	-0.46	.
O=C(COC(=O)CNC(=O)c1sc2ccccc2c1Cl)Nc1cc(Cl)cc(Cl)c1	.	.	.	0.093

High-throughput results (PubChem BioAssay)
